In PubChem BioAssay (NCI):
The panel holds about 83,000 compounds, 20% with a hit somewhere; the sample as a whole holds those more often.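 Step 1: grow cells in 96-well plates. Step 2: add test compound at a single concentration. Step 3: incubate 48 h. Step 4: record percent growth.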 Unmarked numbers belong to inactive results. The source made the active and inactive calls. How the source made its calls: active means growth percent below 10; inactive means the rest.

Legend:
Experiment in all cases: NCI-60 one-dose screen, 48 h (100 = growth as untreated, 0 = no growth, -100 = all killed)
Settings in all cases: 10 µM unless noted
[1] = tested on: HCT-15 colon
[2] = tested on: HT29 colon
[3] = tested on: SNB-75 CNS
[4] = tested on: SNB-19 CNS
[5] = tested on: U251 CNS
[6] = tested on: PC-3 prostate
[7] = tested on: SK-MEL-5 melanoma
[8] = tested on: UACC-62 melanoma
[9] = tested on: LOX IMVI melanoma
[10] = tested on: SK-MEL-28 melanoma
[11] = tested on: SK-MEL-2 melanoma
[12] = tested on: EKVX NSCLC
[13] = tested on: SN12C renal
[14] = tested on: UO-31 renal
[15] = tested on: TK-10 renal
[16] = tested on: ACHN renal
[17] = tested on: CAKI-1 renal
[18] = tested on: A498 renal
[19] = tested on: CCRF-CEM leukemia
[20] = tested on: MOLT-4 leukemia

CC1CCN(C(=O)CSc2nc3sc4c(c3c(=O)[nH]2)CCCC4)CC1
growth [1]: 102% | growth [2]: 116% | growth [3]: 99.5% | growth [4]: 106% | growth [5]: 95.5% | growth [6]: 100% | growth [7]: 91.8% | growth [8]: 105% | growth [9]: 86.4% | growth [10]: 125% | growth [11]: 80.2% | growth [12]: 98.9% | growth [13]: 102% | growth [14]: 82.6% | growth [15]: 163% | growth [16]: 101% | growth [17]: 96.4% | growth [18]: 95.8% | growth [19]: 74.4% | growth [20]: 98.5%

Clc1nc(Cl)c2ncn(C/C=C/Cn3cnc4c(Cl)nc(Cl)nc43)c2n1
growth [1]: 50.1% | growth [2]: 48% | growth [3]: 65% | growth [4]: 74.5% | growth [5]: 57.4% | growth [6]: 66.6% | growth [7]: 68.7% | growth [8]: 79.1% | growth [9]: 38.8% | growth [10]: 98.8% | growth [11]: 96.5% | growth [12]: 86.6% | growth [13]: 96.5% | growth [14]: 5.99% (active) | growth [15]: 79.9% | growth [16]: 90% | growth [17]: -60% (active) | growth [18]: 90.2% | growth [19]: 18.2% | growth [20]: 80.8%

O=C1C2=C(C(=O)c3c(O)ccc(O)c31)N(c1cccnc1)Cc1ccccc1O2
growth [1]: -32.8% (active) | growth [2]: -60.4% (active) | growth [3]: 22.1% | growth [4]: 5.25% (active) | growth [5]: 2.04% (active) | growth [6]: -31.7% (active) | growth [7]: 11.4% | growth [8]: -76.5% (active) | growth [9]: -64.6% (active) | growth [10]: -72% (active) | growth [11]: -42.6% (active) | growth [12]: 2.08% (active) | growth [13]: -43.8% (active) | growth [14]: -83.5% (active) | growth [15]: -99.2% (active) | growth [16]: -85.4% (active) | growth [17]: -96.2% (active) | growth [18]: 99% | growth [19]: -1.32% (active) | growth [20]: -18.5% (active)

CC(=O)N1Cc2ccccc2C(C)Cc2cc(Cl)ccc21 (stereo unspecified)
growth [1]: 105% | growth [2]: 97.6% | growth [3]: 101% | growth [4]: 101% | growth [5]: 105% | growth [6]: 95.8% | growth [7]: 103% | growth [8]: 98% | growth [9]: 105% | growth [10]: 112% | growth [11]: 105% | growth [12]: 94.5% | growth [13]: 104% | growth [14]: 97.8% | growth [15]: 98.4% | growth [16]: 109% | growth [17]: 90% | growth [18]: 75.7% | growth [19]: 110% | growth [20]: 97%

CCSc1nnc(NC(=O)COc2ccc(Cl)cc2C)s1
growth [1]: 102% | growth [2]: 115% | growth [3]: 110% | growth [4]: 95.2% | growth [5]: 99.4% | growth [6]: 104% | growth [7]: 97.3% | growth [8]: 98.7% | growth [9]: 93.8% | growth [10]: 114% | growth [11]: 48.6% | growth [12]: 102% | growth [13]: 101% | growth [14]: 46.2% | growth [15]: 116% | growth [16]: 96.5% | growth [17]: 85.8% | growth [18]: 109% | growth [19]: 99.1% | growth [20]: 95.6%

Cc1ccc2c(c1)C(C)Cc1c(ncnc1-n1cnc3ccccc31)N2C (stereo unspecified)
growth [1]: 12.3% | growth [2]: 4.56% (active) | growth [3]: -10.3% (active) | growth [4]: 34% | growth [5]: 18.4% | growth [6]: 21.9% | growth [7]: 12.2% | growth [8]: 26% | growth [9]: 34% | growth [10]: 61.8% | growth [11]: 38.6% | growth [12]: 40.1% | growth [13]: 37.5% | growth [14]: 40.1% | growth [15]: 13.8% | growth [16]: 35.4% | growth [17]: 24.6% | growth [18]: -16% (active) | growth [19]: 10% | growth [20]: 11.7%

CCN(Cc1ccc(CN(CC)C(=O)C(Br)Br)cc1)C(=O)C(Br)Br
growth [1]: 24.5% | growth [2]: 6.76% (active) | growth [3]: 54.9% | growth [4]: 60.8% | growth [5]: -9.38% (active) | growth [6]: 41.3% | growth [7]: 12.3% | growth [8]: 18.2% | growth [9]: 37.1% | growth [10]: 36.7% | growth [11]: 76.9% | growth [12]: 31.3% | growth [13]: 48.9% | growth [14]: 52.2% | growth [15]: 48.1% | growth [16]: 12.1% | growth [17]: 28.3% | growth [18]: 38.3% | growth [19]: 24.9%

O=C(Cc1c(F)cccc1Cl)Nc1ccc(S(=O)(=O)Nc2ncccn2)cc1
growth [1]: 104% | growth [2]: 120% | growth [3]: 110% | growth [4]: 96% | growth [5]: 105% | growth [6]: 100% | growth [7]: 100% | growth [8]: 107% | growth [9]: 92.9% | growth [10]: 122% | growth [11]: 73.1% | growth [12]: 100% | growth [13]: 96% | growth [14]: 42.7% | growth [15]: 112% | growth [16]: 100% | growth [17]: 91% | growth [18]: 98.4% | growth [19]: 61.6% | growth [20]: 103%

CCOC(=O)CC/C(C)=N\Nc1ccc([N+](=O)[O-])cc1
growth [1]: 35.8% | growth [2]: 52.9% | growth [3]: 93% | growth [4]: 95.5% | growth [5]: 69.1% | growth [6]: 49.7% | growth [7]: 54.3% | growth [8]: 23.5% | growth [9]: 17.1% | growth [10]: 99.9% | growth [11]: 58.8% | growth [12]: 51.9% | growth [13]: 77.6% | growth [14]: 30.3% | growth [15]: 58.2% | growth [16]: 36.8% | growth [17]: 40.6% | growth [18]: 85.1% | growth [19]: 41.7% | growth [20]: 35.4%

O=[N+]([O-])c1ccc(S(=O)(=O)N2CCN(c3ccnc4cc(Cl)ccc34)CC2)c([N+](=O)[O-])c1
growth [1]: 66.6% | growth [2]: 93.5% | growth [3]: 73.8% | growth [4]: 98.2% | growth [5]: 93.9% | growth [6]: 95.1% | growth [7]: 98.8% | growth [8]: 81.8% | growth [9]: 32% | growth [10]: 108% | growth [11]: 101% | growth [12]: 87.9% | growth [13]: 88.2% | growth [14]: 55.4% | growth [15]: 95.4% | growth [16]: 84.3% | growth [17]: 81.1% | growth [18]: 90% | growth [19]: 14.8% | growth [20]: 44.5%

Cc1cc(C(=O)O)c(N)c(C)n1
growth [1]: 100% | growth [2]: 112% | growth [3]: 89.4% | growth [4]: 110% | growth [5]: 104% | growth [6]: 96.4% | growth [7]: 115% | growth [8]: 96.6% | growth [9]: 94.7% | growth [10]: 117% | growth [11]: 119% | growth [12]: 95.4% | growth [13]: 106% | growth [14]: 83.4% | growth [15]: 101% | growth [16]: 109% | growth [17]: 92.3% | growth [18]: 101% | growth [19]: 107% | growth [20]: 101%

C=C1C(=O)O[C@H]2[C@H]1CC/C(Cn1cc(-c3ccccc3C(F)(F)F)nn1)=C\CC[C@@]1(C)O[C@@H]21
growth [1]: -70.7% (active) | growth [2]: -85.3% (active) | growth [3]: 35.1% | growth [4]: 53.3% | growth [5]: 13.1% | growth [6]: -31.1% (active) | growth [7]: 14.5% | growth [8]: -61.8% (active) | growth [9]: -91.7% (active) | growth [10]: -58.9% (active) | growth [11]: -42.2% (active) | growth [12]: -78.6% (active) | growth [13]: -35.3% (active) | growth [14]: -94.5% (active) | growth [15]: -50.1% (active) | growth [16]: -85.4% (active) | growth [17]: -48.8% (active) | growth [18]: 25.9% | growth [19]: -28.5% (active) | growth [20]: -11.7% (active)

C=CCc1cc(Cl)cc2c(OC(C)=O)c(C(C)=O)c(-c3ccccc3)nc12
growth [1]: 108% | growth [2]: 112% | growth [3]: 85.6% | growth [4]: 112% | growth [5]: 105% | growth [6]: 96% | growth [7]: 105% | growth [8]: 101% | growth [9]: 97.3% | growth [10]: 116% | growth [11]: 112% | growth [12]: 75.5% | growth [13]: 99.5% | growth [14]: 78.2% | growth [15]: 114% | growth [16]: 102% | growth [17]: 87.5% | growth [18]: 110% | growth [19]: 104%

COc1cccc2cc(-c3cc4ccccc4[nH]3)c(=NC(=O)c3ccc(Cl)cc3)oc12
growth [1]: 43.3% | growth [2]: 64.4% | growth [3]: 5.92% (active) | growth [4]: 53.5% | growth [5]: 43.9% | growth [6]: 38.5% | growth [7]: 81.7% | growth [8]: 73.8% | growth [9]: 75.5% | growth [10]: 82.2% | growth [11]: 83.3% | growth [12]: 77.9% | growth [13]: 83.8% | growth [14]: 58.4% | growth [15]: 96.6% | growth [16]: 51.5% | growth [17]: 53.8% | growth [18]: 64.9%

CCOC(=O)/C=C\C(=O)NC(N)=O
growth [1]: 99.9% | growth [2]: 104% | growth [3]: 99.3% | growth [4]: 106% | growth [5]: 94% | growth [6]: 83.5% | growth [7]: 105% | growth [8]: 99.3% | growth [9]: 91.8% | growth [10]: 118% | growth [11]: 101% | growth [12]: 98.8% | growth [13]: 103% | growth [14]: 90.8% | growth [15]: 97.8% | growth [16]: 112% | growth [17]: 96% | growth [18]: 107% | growth [19]: 93.9% | growth [20]: 86.5%
